Screens from PubChem.
Sampled rows, rich in hits. Any-hit rate of the full collection: about 3.1%.
GCN5L2 inh: GCN5L2 (KAT2A) acetyltransferase inhibition; Q92830; GCN5L2 HAT assay, ThioGlo1 CoA-SH fluorescence; Potency, µM (highest dose often 58.9 µM), most hits filed as inhibitors; 390,000 compounds, 0.21% hits; AID 504327
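Compounds, pin-transferred from DMSO stocks, meet 20nM GCN5L2 for 15 min before the reaction begins with H3(1-25) peptide (75uM) and acetyl-CoA (70uM). Thiol-reactive ThioGlo1 reports CoA release over 20 min at room temperature.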
GLS inhibitor: blocks human kidney-isoform glutaminase activity | GLS enzymatic activity, qHTS titration | O94925 | 410,000 compounds, 0.21% hits | AID 624170 | Potency, µM (series often up to 45.5 µM), actives largely listed as inhibitors
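Glutamate formation by hKGA was monitored fluorometrically using coupled glutamate oxidase, HRP and Amplex Red. Substrate was added as 1 mM L-glutamine solution; incubation was 30 min at RT after an initial read.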
PLK1 PBD block: blocks phosphopeptide binding to human PLK1 polo-box domain. 360,000 compounds, 2.8% hits. Potency, µM, usual class: inhibitors. Plk1 PBD binding of FITC phosphopeptide, fluorescence polarization; further: series mostly up to about 57 µM; nearly all actives have a fitted effect of over 65% in size
Target sequence (P53350 whole entry, looked up, the tested form may be a part): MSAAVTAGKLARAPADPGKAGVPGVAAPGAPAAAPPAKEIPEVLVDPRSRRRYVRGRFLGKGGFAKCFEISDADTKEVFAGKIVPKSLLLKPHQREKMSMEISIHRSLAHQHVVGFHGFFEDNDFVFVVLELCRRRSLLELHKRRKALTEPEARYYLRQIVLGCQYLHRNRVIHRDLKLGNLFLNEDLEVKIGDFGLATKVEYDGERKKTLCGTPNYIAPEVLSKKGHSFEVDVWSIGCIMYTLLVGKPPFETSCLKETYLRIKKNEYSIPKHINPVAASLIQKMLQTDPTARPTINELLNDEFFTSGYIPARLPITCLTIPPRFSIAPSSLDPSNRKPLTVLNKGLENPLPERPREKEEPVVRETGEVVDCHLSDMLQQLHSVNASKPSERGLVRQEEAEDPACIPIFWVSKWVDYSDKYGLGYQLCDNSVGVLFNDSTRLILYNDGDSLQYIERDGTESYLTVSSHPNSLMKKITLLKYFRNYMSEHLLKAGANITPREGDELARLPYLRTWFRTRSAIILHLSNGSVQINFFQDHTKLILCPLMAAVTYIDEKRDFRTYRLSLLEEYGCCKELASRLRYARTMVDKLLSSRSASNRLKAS
VDR inh: vitamin D3 receptor (human) inhibition; 400,000 compounds, 0.93% hits; Potency, µM, actives largely listed as inhibitors; VDR-SRC2-3 peptide fluorescence polarization, 2 h; P11473
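Fluorescence polarization assay of small-molecule disruption of VDR binding to coregulator peptide SRC2-3. Compounds and controls pin-transferred, then read after 2 h incubation at ambient room temperature.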
PI4K2A block: PI4K2A (human) kinase inhibition; Q9BTU6; purified PI4K2A, ADP-Glo luminescence, 1 h; stronger effect = lower value; 420,000 compounds, 0.13% hits; activity change, negative = inhibition, % at 76.9 µM; in the data active means activity change below about -50%; inconclusive means mostly about -30% to -49%
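PI4K2A activity was measured by ADP-Glo luminescence: enzyme (4 ug/mL stock) and phosphatidylinositol (1.2 mM stock) in Tris pH 7.5/MgCl2/EGTA/Triton X-100 buffer were reacted with ATP (300 microM stock) for one hour at ambient temperature.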
Each line names hits and unclear results; the compound was inactive in the other large screens. Unless noted, the call rests on the fitted dose curve; in most records, active means well fitted curve in the direction sought with a large enough effect; inconclusive means small, poorly fitted or top-dose-only effect, or another doubt; inactive means no such curve, though single readings can be large; an effect the other way counts as inactive or inconclusive.

CCOC(=O)Cn1cc(/C=N/N2C(=O)C3C4C=CC(C4)C3C2=O)c2ccccc21 (stereo unspecified)	PLK1 PBD block 15µM, VDR inh inconclusive
Nc1ncnc2nc(SCCOc3ccc(Cl)cc3)[nH]c12	none
CCOc1ccc(CCNC(=O)c2cc(C)nc3c2c(C)nn3-c2cccc(F)c2)cc1	none (no result: PLK1 PBD block)
CCCNC(=O)C1(C)CCCN(C(=O)CN2C(=O)c3ccccc3C2=O)C1 (stereo unspecified)	none (no result: GCN5L2 inh, VDR inh)
N=C1/C(=C/c2coc3ccccc3c2=O)C(=O)N=C2SC(c3ccco3)=NN12	PLK1 PBD block inconclusive, VDR inh inconclusive
COc1cccc(CSc2nc3n(n2)C(c2cccs2)C(C(=O)Nc2ccccc2C)=C(C)N3)c1 (stereo unspecified)	none (no result: PLK1 PBD block)
CC(Nc1ccc(Cl)cc1)c1cc(Cl)ccc1O (stereo unspecified)	none
O=C(NC1CCCCN(Cc2ccc(OC(F)(F)F)cc2)C1=O)c1ccc(F)c(F)c1 (stereo unspecified)	none (no result: GCN5L2 inh, GLS inhibitor, PLK1 PBD block, VDR inh)
CN(C(=O)[C@@H](C1CC1)[C@@H](O)c1ccc2ccccc2c1)c1ccccc1	none (no result: GCN5L2 inh, GLS inhibitor, PLK1 PBD block, VDR inh)
Cc1c(Cc2ccccc2)sc(NC(=O)/C=C/c2cccc3ccccc23)c1C(N)=O	GLS inhibitor inconclusive, PLK1 PBD block 7.5µM, VDR inh inconclusive
COc1ccc(Oc2ccc3c(C(F)(F)F)cc(C(F)(F)F)nc3n2)cc1	none
CCCCn1c(=O)[nH]c2nc3cc(NC(C)=O)ccc3nc2c1=O	none
CC(=O)OC1CC(OC(C)=O)[C@]2(C)C(CC(O)[C@]3(C)C2CC[C@@]2(C)C(c4ccoc4)OC(=O)C4O[C@]432)C1(C)C (stereo partly specified)	none (no result: GLS inhibitor, PLK1 PBD block, PI4K2A block)
CCN1CCCCC(NC(C)=O)C1=O (stereo unspecified)	none (no result: GCN5L2 inh, GLS inhibitor, PLK1 PBD block, VDR inh)
CC(=O)Nc1ccc(S(=O)(=O)NCC(=O)NNC(=O)c2csc(N3CCOCC3)n2)cc1	PLK1 PBD block 21µM
COc1ccc(NC(=O)CN2C(=O)/C(=C3\SC(=S)N(CCC(=O)O)C3=O)c3ccccc32)cc1	PLK1 PBD block 11µM
CCCCCOCC1CC(C/C(C)=N/NC(N)=S)C(=O)O1 (stereo unspecified)	PLK1 PBD block 27µM
COc1cc2ccccc2cc1C(=O)NC(=S)Nc1ccc(C(=O)O)cc1	PLK1 PBD block 29.9µM
Cn1cccc1C(=O)NC(=O)COC(=O)c1cc(S(=O)(=O)N2CCCCC2)ccc1Cl	PLK1 PBD block 21µM
Cn1cnc2c1c(=O)n(Cc1cccc(F)c1)c(=O)n2C	none
Cc1cc(C)n(-c2nc3cc(Cl)c(Cl)cc3nc2Nc2ccc(F)cc2C)n1	none (no result: PLK1 PBD block)
CCCC(C)NC(=O)CSc1nc(-c2ccccc2)cn1N (stereo unspecified)	PLK1 PBD block 27µM
Cc1cc(Cl)nc(SCC(=O)c2ccccc2)n1	none
CCCCN=c1scc(-c2ccc3c(c2)NC(=O)CO3)n1N=C1CCCC1	PLK1 PBD block 17µM
COc1ccc(NC(=S)NCCCCCC(=O)C[N+](=O)[O-])cc1	PLK1 PBD block 23.8µM, VDR inh inconclusive
O=c1cc(O)n(C2CCCCCC2)c(=O)[nH]1	VDR inh inconclusive, PI4K2A block -51
Cc1ccc(OCCn2c(=S)[nH]c3ccccc32)c(C(C)C)c1	VDR inh inconclusive
O=C1C(=O)N(CCN2CCOCC2)C(c2ccccn2)/C1=C(/O)c1ccc(F)cc1 (stereo unspecified)	GLS inhibitor inconclusive, PLK1 PBD block 11µM
N=c1c(S(=O)(=O)c2ccc(Br)cc2)cc2c(=O)n3ccccc3nc2n1C1CCCCC1	none
O=C(NCC1CCCO1)c1ccc2c(c1)N(Cc1ccccc1)C(=O)CS2 (stereo unspecified)	PLK1 PBD block 30µM
CN(C(=O)CCc1ccccc1F)C1CCCN(Cc2ccccc2F)C1 (stereo unspecified)	GLS inhibitor inconclusive, PLK1 PBD block 3.4µM, VDR inh 35µM
COc1ccccc1C1NC(c2ccc3c(c2)OCO3)=CC(c2cc(Cl)ccc2O)N1 (stereo unspecified)	none (no result: GCN5L2 inh, GLS inhibitor, PLK1 PBD block, PI4K2A block)
COc1ccc(-c2cc(-c3nnc(COC(=O)CC4CC5CCC4C5)o3)c3ccccc3n2)cc1OC (stereo unspecified)	GCN5L2 inh 35µM
O=c1[nH]cc(S(=O)(=O)c2ccccc2)[nH]1	PLK1 PBD block 30µM
O=C(CN1C(=O)CSc2ccccc21)Nc1ccc2c(c1)OCCO2	PLK1 PBD block 27µM
CCCCCCn1c(=O)[nH]c2nc3cc(N)c(C)cc3nc2c1=O	PLK1 PBD block 3µM, VDR inh inconclusive
Cc1nn(C)c(C)c1S(=O)(=O)N1CCCC(C(=O)N2CCN(c3ccc(Cl)cc3)CC2)C1 (stereo unspecified)	GLS inhibitor inconclusive, PLK1 PBD block 3.4µM
CC(=O)Nc1ccc(/C=C/c2nc3ccccc3[nH]c2=O)cc1	none
